# Measurements published in PubChem BioAssay AID1159580 (chemical genetic matrix, 2015).
# Several values for one entry are separate records, joined by “and”; a condition that tells them apart may be missing. Equal values may be shown once. The whole screen tested about 5,500 compounds, of which about 2,000 (36%) were called active. Roughly 18% stayed inconclusive and do not appear here. The list shows a part of the results. Unmarked numbers belong to inactive results. Cut-off read from the data, not from the text of the source: active = normalized growth mostly below about 0.91 (no sharp cut-off); inconclusive = no clear call, values can overlap the other calls; inactive = mostly above about 0.92.
# Assay: chemical genetic growth profiling, strain panel (AID 1159580);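 note: tested at 20 µM; growth read once vehicle control cultures reached saturation at 30 °C; 1 = growth at the plate median or of vehicle wells; lower values mean less growth of the strain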
# Conditions: growth OD
compound,measurement,setting,value
CCCCNc1ccc(C(=O)OCCN(C)C)cc1,normalized growth,"S. cerevisiae deletion strains, locus YJR075W, strain HOC1, stronger effect = lower value",1.02
same,normalized growth,"S. cerevisiae deletion strains, locus YKL009W, strain mrt4, stronger effect = lower value",1.02
same,normalized growth,"S. cerevisiae deletion strains, locus YKL068W, stronger effect = lower value",1.01
same,normalized growth,"S. cerevisiae deletion strains, locus YKL085W, strain MDH1 (second series), stronger effect = lower value",1.01
same,normalized growth,"S. cerevisiae deletion strains, locus YKL085W, strain MDH1, stronger effect = lower value",1.01
same,normalized growth,"S. cerevisiae deletion strains, locus YKL160W, strain elf1, stronger effect = lower value",1.03
same,normalized growth,"S. cerevisiae deletion strains, locus YKL190W, strain CNB1, stronger effect = lower value",1.01
same,normalized growth,"S. cerevisiae deletion strains, locus YKR001C, strain vps1, stronger effect = lower value",1.01
same,normalized growth,"S. cerevisiae deletion strains, locus YKR026C, strain gcn3, stronger effect = lower value",1.01
same,normalized growth,"S. cerevisiae deletion strains, locus YKR091W, strain srl3, stronger effect = lower value",1.01
same,normalized growth,"S. cerevisiae deletion strains, locus YLL001W, strain dnm1, stronger effect = lower value",1
same,normalized growth,"S. cerevisiae deletion strains, locus YLL026W, stronger effect = lower value",1.01
same,normalized growth,"S. cerevisiae deletion strains, locus YLL041C, strain sdh2, stronger effect = lower value",0.998
same,normalized growth,"S. cerevisiae deletion strains, locus YLR027C, strain aat2, stronger effect = lower value",1.01
same,normalized growth,"S. cerevisiae deletion strains, locus YLR039C, strain RIC1, stronger effect = lower value",1.14
same,normalized growth,"S. cerevisiae deletion strains, locus YLR058C, strain SHM2, stronger effect = lower value",1.01
same,normalized growth,"S. cerevisiae deletion strains, locus YLR102C, strain apc9, stronger effect = lower value",1.02
same,normalized growth,"S. cerevisiae deletion strains, locus YLR113W, strain HOG1, stronger effect = lower value",0.982
same,normalized growth,"S. cerevisiae deletion strains, locus YLR221C, strain rsa3, stronger effect = lower value",0.975
same,normalized growth,"S. cerevisiae deletion strains, locus YLR258W, strain gsy2, stronger effect = lower value",1.02
same,normalized growth,"S. cerevisiae deletion strains, locus YLR262C, strain YPT6 (second series), stronger effect = lower value",1.05
same,normalized growth,"S. cerevisiae deletion strains, locus YLR262C, strain YPT6, stronger effect = lower value",1.13
same,normalized growth,"S. cerevisiae deletion strains, locus YLR268W, strain sec22, stronger effect = lower value",1.04
same,normalized growth,"S. cerevisiae deletion strains, locus YLR320W, strain mms22, stronger effect = lower value",0.988
same,normalized growth,"S. cerevisiae deletion strains, locus YLR330W, strain CHS5, stronger effect = lower value",1
same,normalized growth,"S. cerevisiae deletion strains, locus YLR342W, strain FKS1 (second series), stronger effect = lower value",1
same,normalized growth,"S. cerevisiae deletion strains, locus YLR342W, strain FKS1, stronger effect = lower value",1.02
same,normalized growth,"S. cerevisiae deletion strains, locus YLR357W, strain rsc2, stronger effect = lower value",1.13
same,normalized growth,"S. cerevisiae deletion strains, locus YLR370C, strain arc18, stronger effect = lower value",1.01
same,normalized growth,"S. cerevisiae deletion strains, locus YLR371W, strain rom2, stronger effect = lower value",1.02
same,normalized growth,"S. cerevisiae deletion strains, locus YLR384C, strain iki3, stronger effect = lower value",1.02
same,normalized growth,"S. cerevisiae deletion strains, locus YLR418C, strain cdc73, stronger effect = lower value",1.01
same,normalized growth,"S. cerevisiae deletion strains, locus YML016C, strain PPZ1, stronger effect = lower value",1
same,normalized growth,"S. cerevisiae deletion strains, locus YML032C, strain rad52, stronger effect = lower value",1.02
same,normalized growth,"S. cerevisiae deletion strains, locus YML120C, strain ndi1, stronger effect = lower value",0.995
same,normalized growth,"S. cerevisiae deletion strains, locus YML124C, strain tub3, stronger effect = lower value",1.02
same,normalized growth,"S. cerevisiae deletion strains, locus YMR058W, strain fet3, stronger effect = lower value",1.02
same,normalized growth,"S. cerevisiae deletion strains, locus YMR078C, strain ctf18, stronger effect = lower value",1.02
same,normalized growth,"S. cerevisiae deletion strains, locus YMR125W, strain sto1, stronger effect = lower value",1.05
same,normalized growth,"S. cerevisiae deletion strains, locus YMR129W, stronger effect = lower value",1.01
same,normalized growth,"S. cerevisiae deletion strains, locus YMR205C, strain PFK2, stronger effect = lower value",1.02
same,normalized growth,"S. cerevisiae deletion strains, locus YMR223W, strain ubp8, stronger effect = lower value",1.01
same,normalized growth,"S. cerevisiae deletion strains, locus YMR231W, strain pep5, stronger effect = lower value",1.02
same,normalized growth,"S. cerevisiae deletion strains, locus YMR307W, strain GAS1, stronger effect = lower value",0.943 and 1.02
same,normalized growth,"S. cerevisiae deletion strains, locus YNL067W, strain RPL9B, stronger effect = lower value",1.01
same,normalized growth,"S. cerevisiae deletion strains, locus YNL071W, strain lat1, stronger effect = lower value",1.02
same,normalized growth,"S. cerevisiae deletion strains, locus YNL128W, strain TEP1, stronger effect = lower value",1.02
same,normalized growth,"S. cerevisiae deletion strains, locus YNL153C, strain GIM3, stronger effect = lower value",1
same,normalized growth,"S. cerevisiae deletion strains, locus YNL175C, strain NOP13, stronger effect = lower value",1.01
same,normalized growth,"S. cerevisiae deletion strains, locus YNL183C, strain NPR1, stronger effect = lower value",0.93
same,normalized growth,"S. cerevisiae deletion strains, locus YNL197C, strain WHI3, stronger effect = lower value",0.982
same,normalized growth,"S. cerevisiae deletion strains, locus YNL209W, strain ssb2, stronger effect = lower value",1.02
same,normalized growth,"S. cerevisiae deletion strains, locus YNL224C, strain SQS1, stronger effect = lower value",0.99
same,normalized growth,"S. cerevisiae deletion strains, locus YNL233W, strain BNI4, stronger effect = lower value",1
same,normalized growth,"S. cerevisiae deletion strains, locus YNL248C, strain rpa49, stronger effect = lower value",1.13 [resistant] (active)
same,normalized growth,"S. cerevisiae deletion strains, locus YNL250W, strain rad50, stronger effect = lower value",0.998
same,normalized growth,"S. cerevisiae deletion strains, locus YNL271C, strain bni1, stronger effect = lower value",1.01
same,normalized growth,"S. cerevisiae deletion strains, locus YNL298W, strain CLA4, stronger effect = lower value",1.02
same,normalized growth,"S. cerevisiae deletion strains, locus YNL307C, strain MCK1, stronger effect = lower value",1.02
same,normalized growth,"S. cerevisiae deletion strains, locus YNL322C, strain KRE1 (second series), stronger effect = lower value",1.01
same,normalized growth,"S. cerevisiae deletion strains, locus YNL322C, strain KRE1, stronger effect = lower value",1.01 and 1.02
same,normalized growth,"S. cerevisiae deletion strains, locus YNR049C, strain mso1, stronger effect = lower value",1.02
same,normalized growth,"S. cerevisiae deletion strains, locus YNR052C, strain pop2, stronger effect = lower value",1.01
same,normalized growth,"S. cerevisiae deletion strains, locus YOL006C, strain TOP1, stronger effect = lower value",0.943
same,normalized growth,"S. cerevisiae deletion strains, locus YOL012C, strain htz1",0.973
same,normalized growth,"S. cerevisiae deletion strains, locus YOL147C, strain pex11, stronger effect = lower value",1.02
same,normalized growth,"S. cerevisiae deletion strains, locus YOR001W, strain rrp6, stronger effect = lower value",0.954
same,normalized growth,"S. cerevisiae deletion strains, locus YOR061W, strain CKA2, stronger effect = lower value",1
same,normalized growth,"S. cerevisiae deletion strains, locus YOR069W, strain VPS5, stronger effect = lower value",1.01
same,normalized growth,"S. cerevisiae deletion strains, locus YOR070C, strain gyp1, stronger effect = lower value",1
same,normalized growth,"S. cerevisiae deletion strains, locus YOR080W, strain dia2, stronger effect = lower value",1
same,normalized growth,"S. cerevisiae deletion strains, locus YOR083W, strain WHI5 (second series), stronger effect = lower value",0.999
same,normalized growth,"S. cerevisiae deletion strains, locus YOR083W, strain WHI5, stronger effect = lower value",1.02
same,normalized growth,"S. cerevisiae deletion strains, locus YOR106W, strain vam3, stronger effect = lower value",1.04
same,normalized growth,"S. cerevisiae deletion strains, locus YOR136W, strain idh2, stronger effect = lower value",1.02
same,normalized growth,"S. cerevisiae deletion strains, locus YOR144C, strain elg1, stronger effect = lower value",1.01
same,normalized growth,"S. cerevisiae deletion strains, locus YOR184W, strain ser1, stronger effect = lower value",1.04
same,normalized growth,"S. cerevisiae deletion strains, locus YOR231W, strain MKK1, stronger effect = lower value",0.995
same,normalized growth,"S. cerevisiae deletion strains, locus YOR265W, strain rbl2, stronger effect = lower value",1.02
same,normalized growth,"S. cerevisiae deletion strains, locus YOR270C, strain vph1, stronger effect = lower value",0.988
same,normalized growth,"S. cerevisiae deletion strains, locus YOR290C, strain snf2, stronger effect = lower value",1.06
same,normalized growth,"S. cerevisiae deletion strains, locus YOR316C, strain cot1, stronger effect = lower value",1.02
same,normalized growth,"S. cerevisiae deletion strains, locus YPL051W, strain arl3, stronger effect = lower value",1.03
same,normalized growth,"S. cerevisiae deletion strains, locus YPL055C, strain LGE1, stronger effect = lower value",1.02
same,normalized growth,"S. cerevisiae deletion strains, locus YPL078C, strain atp4, stronger effect = lower value",1.04
same,normalized growth,"S. cerevisiae deletion strains, locus YPL106C, strain sse1, stronger effect = lower value",1.05
same,normalized growth,"S. cerevisiae deletion strains, locus YPL240C, strain hsp82, stronger effect = lower value",0.998
same,normalized growth,"S. cerevisiae deletion strains, locus YPL241C, strain CIN2, stronger effect = lower value",1
same,normalized growth,"S. cerevisiae deletion strains, locus YPL256C, strain CLN2, stronger effect = lower value",0.964
same,normalized growth,"S. cerevisiae deletion strains, locus YPR119W, strain clb2, stronger effect = lower value",1.01
same,normalized growth,"S. cerevisiae deletion strains, locus YPR141C, strain kar3, stronger effect = lower value",1.02
same,normalized growth,"S. cerevisiae deletion strains, locus YPR163C, strain tif3, stronger effect = lower value",1.02
same,normalized growth,"S. cerevisiae deletion strains, locus YPR167C, strain met16, stronger effect = lower value",1.02
same,normalized growth,"S. cerevisiae deletion strains, strain wtn01, stronger effect = lower value",1.04
same,normalized growth,"S. cerevisiae strains, strain wild type, stronger effect = lower value",1
